# Screening results from PubChem BioAssay.
# FLuc counter: inhibits or activates purified firefly luciferase, miR-21 counter-screen; 360,000 compounds, 6.9% hits; AID 588342; Potency, µM (doses to about 57.5 µM), for the others: at the highest dose activity change, negative = inhibition, hits mostly inhibitors; purified FLuc, Km substrates, luminescence inhibition;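 note: plate controls were vehicle for no effect and reference inhibitor for full effect; nearly all actives have a fitted effect of over 55% in size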
# Target sequence (P08659 whole entry, looked up): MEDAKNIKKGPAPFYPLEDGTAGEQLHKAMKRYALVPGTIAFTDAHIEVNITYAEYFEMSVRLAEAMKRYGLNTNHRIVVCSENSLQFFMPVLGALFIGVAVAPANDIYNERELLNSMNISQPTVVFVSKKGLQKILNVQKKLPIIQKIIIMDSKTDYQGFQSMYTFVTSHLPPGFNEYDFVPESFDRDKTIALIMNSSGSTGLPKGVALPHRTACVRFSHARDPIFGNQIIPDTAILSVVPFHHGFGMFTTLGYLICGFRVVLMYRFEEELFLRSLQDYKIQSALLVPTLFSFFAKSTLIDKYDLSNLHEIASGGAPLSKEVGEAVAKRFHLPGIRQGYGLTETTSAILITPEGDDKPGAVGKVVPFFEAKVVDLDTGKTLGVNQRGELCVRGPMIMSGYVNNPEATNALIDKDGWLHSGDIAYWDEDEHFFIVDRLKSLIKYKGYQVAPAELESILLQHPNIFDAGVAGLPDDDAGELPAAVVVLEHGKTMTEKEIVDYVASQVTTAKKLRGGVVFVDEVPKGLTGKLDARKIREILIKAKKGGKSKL
#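 Biochemical qHTS of compounds, final roughly 60 µM downward over six points, against 10 nM purified firefly luciferase using Km concentrations of substrates (10 uM D-luciferin, 10 uM ATP) in Tris acetate pH 7.5 buffer; luminescence output.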
# NPC1 prom act: activates the NPC1 promoter | Huh7 NPC1 promoter luciferase reporter, 24 h | Potency, µM (doses to about 9.22 µM), inactives show top-dose activation, most hits filed as activators | 320,000 compounds, 2.4% hits | AID 485313; note: % of control where 0% means no effect; nearly all actives have a fitted effect of over 60% in size
#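 Huh7 cells stably carrying NPC1 promoter–luciferase, plated in Opti-MEM with 10% FBS for 2 h, were exposed to compound in DMSO for 24 h at 37 °C; luciferase reagent was added for 10 min and luminescence read.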
# SMN2 splice enh: SMN2 splice variant enhancement; HEK293 SMN2-luciferase splicing reporter, luminescence, 30-36 h; Potency, µM (doses to about 46.1 µM), inactives show at the highest dose activity change, positive = activation, usual class: activators; 210,000 compounds, 2.8% hits; note: % of control where 0% means no effect; nearly all actives have a fitted effect of over 55% in size
#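 qHTS luciferase splicing reporter: luminescence rises when SMN2 exon 7 is included in transfected HEK293 cells. Compound exposure lasted 30-36 h at 37C, with 4.5 mM final sodium butyrate as control, followed by a ONE-Glo read.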
# ELG1 genotox: inducers of genotoxicity in HEK293T ELG1-luciferase cells; HEK293T ELG1-luciferase reporter, luminescence, 16 h; 330,000 compounds, 1.3% hits; Potency, µM (titrated, usually from 46 µM), inactives show at the highest dose activity change, positive = activation, most hits filed as activators; note: % of control where 0% means no effect; nearly all actives have a fitted effect of over 60% in size
#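 Luminescence read-out: rising ELG1-luciferase signal, reflecting elevated ELG1 protein under genetic stress, flags genotoxic compounds. Cells were treated for 16 hr at 37 °C before ONE-Glo detection.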
# Rab9 promoter act: activates the Rab9 promoter | 320,000 compounds, 2.8% hits | Huh7 Rab9 promoter-luciferase reporter, luminescence, 24 h | Potency, µM (top dose mostly 9.22 µM), for inactives: top-dose activation, negative = inhibition, usual class: activators | AID 485297; note: % of control where 0% means no effect; nearly all actives have a fitted effect of over 60% in size
#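 Cells were plated at 1500 per well in reduced-serum medium with 10% FBS and left 2 h. Compound in DMSO was then added for 24 h at 37 °C. Reporter signal was read by luminescence after 10 min with luciferase detection reagent.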
# Numbers without * were called inactive; ? = inconclusive; / = no result shown; [ ] = remark or other dose. A selection: hits, their analogues and other compounds. The true share with any hit is near 7.4%. Calls come from the whole dose curve; as a rule, active = well fitted curve in the direction sought with a large enough effect; inconclusive = small, poorly fitted or top-dose-only effect, or another doubt; inactive = no such curve, though single readings can be large; an effect the other way counts as inactive or inconclusive. Potency is the fitted concentration of half-maximal effect.
SMILES,FLuc counter,NPC1 prom act,SMN2 splice enh,ELG1 genotox,Rab9 promoter act
Cc1cc(C)c(S(=O)(=O)NCc2csc(-c3ccccc3)n2)c(C)c1,-19.4%,/,2.8%,/,/
CCCOc1cccc(NC(=O)c2c(-c3ccccc3Cl)noc2C)c1,-8.5%,/,-27.2%,/,/
O=C(NCc1ccc(Cl)cc1)c1csc(-c2cccnc2)n1,-0.1%,4.9%,/,-8.2%,-6.3%
Nc1c(C(=O)Nc2cccc(F)c2)nnn1-c1ccc2c(c1)OCCO2,0.601µM*,0.1µM*,/,0.651µM*,0.316µM*
Clc1ccc2nc(CSc3nc4ccccc4o3)cn2c1,1.9µM*,0.891µM*,17.8µM*,2.59µM*,1µM*
CC(=O)Nc1nnc(SCc2ccc(C(=O)Nc3ccccc3F)cc2)s1,3.6%,-4.5%,-17.1%,8.7%,13.8%
C/C(Cl)=C/CCl,/,/,-3.6%,/,/
Cc1cccc(N2CCN(c3ncnc4c3cnn4-c3ccc(Cl)cc3)CC2C)c1 (centres undefined),-1.6%,/,/,/,/
Cc1csc2nc(COC(=O)c3ccccc3NC(=O)COc3ccccc3F)cc(=O)n12,1.0%,/,/,/,/
COc1ccccc1CNCC(=O)Nc1ccc(N2CCOCC2)cc1,0.5%,-4.5%,?,1.1%,-14.3%
O=C(N/N=C/c1cccc(F)c1)c1csc2c1CCCC2,4.78µM*,1µM*,14.1µM*,?,1.26µM*
O=C(Cc1csc(NC(=O)Nc2cccc(Cl)c2)n1)NCc1ccccn1,2.69µM*,22.4%,/,2.4%,?
CCOc1ccc2nc3sc(C(=O)N4CCN(C)CC4)c(N)c3cc2c1,10.7µM*,-3.0%,17.3%,?,25.3%
O=C(/C=C/c1ccco1)Nc1ccc(-c2nc3ccccc3[nH]2)cc1,0.3%,-22.9%,3.55µM*,17.3%,-37.7%
Cc1nnc2n(c1=O)N=C(c1ccc(Cl)cc1)CS2,2.3%,1µM*,2µM*,28.9%,0.501µM*
COC(=O)c1c(C)oc2ccc(N(C(=O)c3ccncc3)S(=O)(=O)c3ccc(OC)cc3)cc12,-5.6%,/,-22.3%,/,/
CCOc1ccc(N(CC(=O)NC2CCCCC2)C(=O)CCC(=O)Nc2ccccn2)cc1,2.4%,-4.9%,/,-13.7%,-2.7%
COc1ccccc1CNS(=O)(=O)c1cccs1,-3.8%,9.2%,/,2.0%,-0.4%
CC1Sc2ccc(C(=O)Nc3ccc(S(=O)(=O)N(C)C)cc3)cc2NC1=O (centres undefined),-6.8%,-0.9%,/,-20.0%,-6.7%
Nc1c(C(=O)Nc2ccccc2Br)sc2nc(-c3cccs3)ccc12,/,/,-5.7%,/,/
CC(=O)c1cccc(NC(=S)NC(=O)c2ccc(Cl)cc2)c1,13.5µM*,?,15.8µM*,?,?
Cc1ccc(-c2cc(C(=O)O)c3ccccc3n2)c(C)c1,7.57µM*,16.6%,/,6.6%,-0.2%
COC(=O)CSc1nnc(SCc2ccccc2)s1,19µM*,1.5%,-4.0%,1.7%,8.1%
CC(=O)Nc1cccc(NC(=O)C(=O)Nc2ccc3c(c2)N(C(=O)C2CC2)CCC3)c1,9.53µM*,27.8%,/,-0.4%,?
O=C(/C=C/c1ccc(Cl)cc1)NCc1cccs1,15.1µM*,7.9%,3.5%,15.6%,12.4%
SMILES,FLuc counter,NPC1 prom act,SMN2 splice enh,ELG1 genotox,Rab9 promoter act
COc1cc(/C=N/Nc2ccc(Cl)c(C(=O)O)c2)ccc1OC(=O)c1ccccc1F,16.9µM*,?,/,13.7%,23.6%
COc1ccc(C(=S)N2CCOCC2)cc1OS(=O)(=O)c1ccccc1[N+](=O)[O-],-10.4%,2.9%,-5.8%,-0.5%,0.4%
O=C(Nc1ccccc1C(=O)OCc1cc(=O)n2nc(C3CC3)sc2n1)c1cccc(F)c1,-1.3%,/,/,/,/
O=c1c2ccccc2nnn1-c1ccc(Br)cc1,?,3.16µM*,/,?,2.24µM*
COC(=O)[C@@]1(Cc2ccccc2)[C@H]2c3cc(C(=O)N4CCCC4)n(Cc4ccc(OC)c(OC)c4)c3C[C@H]2CN1C(=O)c1ccccc1,/,/,-24.9%,/,/
CN(C(=O)c1ccco1)c1nc(-c2ccc(Cl)cc2)cs1,6.01µM*,?,/,14.2%,3.16µM*
CCOC(=O)c1cc2c(C)n(-c3ccc(C)cc3)c(C)c2ccc1=O,0.379µM*,?,-12.7%,7.5%,?
O=C(NCCOc1ccccc1)C1CCCCC1,?,?,20µM*,?,3.16µM*
CNC(=O)c1c(NC(=O)c2ccco2)sc2c1CCC2,?,14.2%,/,-1.3%,?
Cn1c(NC(=O)CCc2ccccc2)cc(=O)n(C)c1=O,13.5µM*,?,?,16.4µM*,2.82µM*
NC(=O)c1ccc(NC(=O)c2ccc3c(c2)OCO3)cc1,4.78µM*,1.26µM*,12.6µM*,18.4µM*,1.58µM*
O=C(CCCn1c(=O)c2cccn2c2cccnc21)NCc1ccccc1Br,-6.3%,/,/,/,/
O=C(Nc1nccs1)c1ccc(Br)cc1,9.53µM*,2.51µM*,/,?,2.24µM*
N[C@@H](CCCC(=O)O)C(=O)O,/,2.7%[46.1 µM],4.6%,/,6.2%[46.1 µM]
Cc1ccc(NC(=O)COC(=O)c2ccccc2Nc2ccccc2)cc1,4.8%,1.3%,-22.9%,0.4%,-2.1%
O=C(Nc1ccc(Cl)cc1Cl)c1ccc2ncsc2c1,2.69µM*,2.24µM*,/,?,2.24µM*
O=C1CNC(=S)N1C(CO)c1ccccc1 (centres undefined),-1.0%,-9.2%,/,-6.5%,3.8%
CCN1CCN(CC(=O)N/N=C/c2cc(Br)cs2)CC1,-0.1%,-5.0%,/,-0.9%,1.2%
O=C(C1=C(O)C(=O)N(CCCn2ccnc2)C1c1cccc(Br)c1)c1ccco1 (centres undefined),-1.6%,-2.0%,/,0.7%,5.0%
Cc1ccc(Cl)cc1NC(=O)Nc1cccs1,-5.2%,-3.3%,-24.7%,-4.6%,-0.9%
O=C(CCNC(=O)c1ccc(Br)cc1)Nc1nccs1,-15.9%,0.9%,-4.7%,1.2%,12.2%
CN(C)S(=O)(=O)c1cccc(-n2sc3ccccc3c2=O)c1,10.7µM*,10.5%,8.1%,1.4%,?
COc1ccccc1C(=O)NNC(=O)c1ccccc1Br,?,7.8%,/,9.4%,19.4%
COC(=O)c1ccc(C(=O)Nc2ccc(F)cc2)cc1,12µM*,2.51µM*,/,14.1%,?
COc1ccc(OCC(=O)Nc2ccc(N3CCOCC3)cc2)cc1,-1.3%,9.5%,14.5%,0.3%,5.1%
CC(C)(C)c1ccc(C(=O)Nc2ccc(NC(=O)C(=O)O)cc2)o1,9.53µM*,0.7%,5.8%,-1.7%,-3.5%
COc1ccc(/C=N/Nc2ncnc3sc4c(c23)CCCC4)cc1OC,2.69µM*,11.3%,21.0%,0.1%,7.8%
C/C(=N/NC(=O)c1cc(C)[nH]n1)c1ccco1,21.3µM*,?,/,?,3.98µM*
Cc1ccc(NC(=O)C2CCCN2S(=O)(=O)c2ccc3c(c2)n(C)c(=O)c(=O)n3C)cc1C (centres undefined),-4.6%,-0.1%,3.6%,1.2%,-2.0%
O=C(CCl)N=c1sccn1Cc1ccccc1Cl,0.3%,-52.0%,/,-7.0%,-53.7%
